Reference: PubChem BioAssay (Tox21)
Inconclusive results are not listed. Activity calls are given as the source filed them. Unless noted, the call rests on the fitted dose curve; in most records, active means well fitted curve in the direction sought with a large enough effect in the repeat runs; inconclusive means weak or mixed curves; inactive means no such curve, though single readings can be large; an effect the other way counts as inactive or inconclusive.

Columns and labels:
[1] = biological target: Peroxisome proliferator-activated receptor delta (Homo sapiens) (UniProt Q03181); test: qHTS assay to identify small molecule agonists of the peroxisome proliferator-activated receptor delta (PPARd) signaling pathway (AID 743212; calls by dose curve;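 further: HEK293H cells with PPARd UAS beta-lactamase reporter GeneBLAzer system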)
Chain of Peroxisome proliferator-activated receptor delta (Homo sapiens) (Q03181 whole entry, looked up): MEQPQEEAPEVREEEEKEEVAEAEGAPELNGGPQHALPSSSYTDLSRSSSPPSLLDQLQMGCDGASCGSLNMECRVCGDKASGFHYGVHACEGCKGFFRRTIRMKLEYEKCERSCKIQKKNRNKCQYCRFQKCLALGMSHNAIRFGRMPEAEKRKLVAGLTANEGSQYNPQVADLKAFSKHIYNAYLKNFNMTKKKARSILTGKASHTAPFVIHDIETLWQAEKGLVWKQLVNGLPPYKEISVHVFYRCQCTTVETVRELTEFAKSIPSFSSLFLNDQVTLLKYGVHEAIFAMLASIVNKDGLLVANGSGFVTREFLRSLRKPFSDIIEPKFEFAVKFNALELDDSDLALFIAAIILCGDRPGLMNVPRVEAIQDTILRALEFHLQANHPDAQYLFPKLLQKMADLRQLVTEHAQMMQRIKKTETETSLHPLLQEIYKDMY
Summary of the method: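 Beta-lactamase reporter readout: a ratiometric FRET signal from the LiveBLAzer substrate after 2 h at room temperature. Compound exposure at 37 °C in PPARδ-bla HEK293H cells driven by an upstream activator sequence.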

[2] = qHTS assay to identify small molecule antagonists of the peroxisome proliferator-activated receptor delta (PPARd) signaling pathway - cell viability counter screen (AID 743213); further: nearly all actives have a fitted effect of over 50% in size
Summary of the method: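 PPARd-bla HEK293H cells (3000/well) got compound plus 300 nM L165041 agonist for 17 h at 37 C. Viability in the same wells came from CellTiter-Glo luminescence after 30 min at room temperature.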

[3] = biological target: Peroxisome proliferator-activated receptor delta (Homo sapiens) (UniProt Q03181); test: qHTS assay to identify small molecule antagonists of the peroxisome proliferator-activated receptor delta (PPARd) signaling pathway (AID 743215; active means well fitted inhibition curve with a large enough effect in the signal ratio in the repeat runs, not every such curve was filed as active; the % refers to the signal ratio;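 further: cells stimulated with agonist L165041 at 300 nM final during compound exposure; series mostly up to about 62 µM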)
Summary of the method: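 Plated HEK293H PPARd-bla cells rested 5 h at 37 C and 5% CO2. Compound, then agonist L165041 at 300 nM final, was added; 17 h at 37 C followed. Substrate loading, 2 h room temperature, fluorescence measured.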

[4] = qHTS assay to identify small molecule agonists of the farnesoid-X-receptor (FXR) signaling pathway - cell viability counter screen (AID 743218); further: nearly all actives have a fitted effect of over 45% in size
Summary of the method: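 Viability of FXR-bla HEK 293T cells is measured by ATP-based CellTiter-Glo luminescence following 16 h compound treatment at 37 C and a prior 2 h room-temperature beta-lactamase substrate step.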

[5] = qHTS assay to identify small molecule antagonists of the farnesoid-X-receptor (FXR) signaling pathway - cell viability counter screen (AID 743221; active means well fitted cell-killing curve with a large enough effect in the repeat runs, not every such curve was filed as active; further: nearly all actives have a fitted effect of over 50% in size)
Summary of the method: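 HEK 293T FXR-bla cells, 5 h pre-incubation; compound + CDCA 50 uM final, 16 h, 37 C; beta-lactamase FRET read first, then CellTiter-Glo luminescence, 30 min RT.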

[6] = qHTS assay to identify small molecule agonists of the vitamin D receptor (VDR) signaling pathway - cell viability counter screen (AID 743224); further: series mostly up to about 63 µM; nearly all actives have a fitted effect of over 50% in size
Summary of the method: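 Compounds were pin-transferred onto VDR-bla cells plated 4 h earlier; following 16 h incubation at 37C, cell viability was quantified by CellTiter-Glo luminescence after 30 min at room temperature.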

[7] = biological target: Vitamin D3 receptor (Homo sapiens) (UniProt P11473); test: qHTS assay to identify small molecule agonists of the vitamin D receptor (VDR) signaling pathway (AID 743222; calls by dose curve)
Chain of Vitamin D3 receptor (Homo sapiens) (P11473 whole entry, looked up): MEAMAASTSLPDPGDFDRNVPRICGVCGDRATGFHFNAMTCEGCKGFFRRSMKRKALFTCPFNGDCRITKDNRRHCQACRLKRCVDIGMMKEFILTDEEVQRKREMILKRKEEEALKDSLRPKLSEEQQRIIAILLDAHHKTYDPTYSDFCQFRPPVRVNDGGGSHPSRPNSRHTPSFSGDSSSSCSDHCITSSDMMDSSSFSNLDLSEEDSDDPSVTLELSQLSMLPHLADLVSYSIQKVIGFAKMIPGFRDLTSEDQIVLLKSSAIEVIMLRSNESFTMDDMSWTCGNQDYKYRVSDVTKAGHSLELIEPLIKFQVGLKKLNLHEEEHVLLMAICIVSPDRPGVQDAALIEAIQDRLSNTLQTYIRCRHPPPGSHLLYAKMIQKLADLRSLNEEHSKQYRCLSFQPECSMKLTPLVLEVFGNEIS
Summary of the method: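 Fluorescence from cleaved LiveBLAzer B/G FRET substrate served as readout. VDR-bla cells had been treated 16 h at 37C with test compounds in DMSO, following a 4 h settling period, and substrate was loaded for 2 h at RT.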

[8] = biological target: Vitamin D3 receptor (Homo sapiens) (UniProt P11473); test: qHTS assay to identify small molecule antagonists of the vitamin D receptor (VDR) signaling pathway (AID 743223; active means well fitted inhibition curve with a large enough effect in the signal ratio in the repeat runs, not every such curve was filed as active; the % refers to the signal ratio)
Summary of the method: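 Beta-lactamase reporter read-out: FRET substrate fluorescence after 2 h at room temperature, following 16 h exposure of VDR-bla cells to test compound plus 3 nM (final) 1alpha,25-dihydroxyvitamin D3 agonist at 37C.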

[9] = biological target: Bile acid receptor (Homo sapiens) (UniProt Q96RI1); test: qHTS assay to identify small molecule agonists of the farnesoid-X-receptor (FXR) signaling pathway (AID 743220; active means well fitted activation curve with a large enough effect in the signal ratio in the repeat runs, not every such curve was filed as active; the % refers to the signal ratio)
Chain of Bile acid receptor (Homo sapiens) (Q96RI1 whole entry, looked up): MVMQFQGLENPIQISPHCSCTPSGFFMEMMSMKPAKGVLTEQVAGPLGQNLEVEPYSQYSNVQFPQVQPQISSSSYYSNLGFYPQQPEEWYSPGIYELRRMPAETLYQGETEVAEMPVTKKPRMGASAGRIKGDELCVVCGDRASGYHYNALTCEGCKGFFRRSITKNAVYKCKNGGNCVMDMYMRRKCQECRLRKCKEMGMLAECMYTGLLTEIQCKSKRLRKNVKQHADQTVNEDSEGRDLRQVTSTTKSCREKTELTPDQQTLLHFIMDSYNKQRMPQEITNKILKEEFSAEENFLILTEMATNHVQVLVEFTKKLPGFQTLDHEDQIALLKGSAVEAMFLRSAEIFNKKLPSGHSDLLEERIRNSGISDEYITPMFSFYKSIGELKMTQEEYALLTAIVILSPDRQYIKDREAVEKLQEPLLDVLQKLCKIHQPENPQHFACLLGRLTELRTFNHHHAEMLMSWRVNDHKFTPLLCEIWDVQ
Summary of the method: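 FXR-UAS-bla HEK 293T cells carrying a UAS-driven beta-lactamase reporter were plated for 5 h at 37C/5% CO2, then exposed to DMSO-dissolved Tox21 10K compounds for 16 h at 37C. A LiveBLAzer B/G FRET substrate was loaded for 2 h at room temperature before fluorescence reading.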

[10] = biological target: Bile acid receptor (Homo sapiens) (UniProt Q96RI1); test: qHTS assay to identify small molecule antagonists of the farnesoid-X-receptor (FXR) signaling pathway (AID 743217; active means well fitted inhibition curve with a large enough effect in the signal ratio in the repeat runs, not every such curve was filed as active; the % refers to the signal ratio)
Summary of the method: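 Screen of the Tox21 10K library in quantitative HTS format using FXR-UAS-bla HEK 293T reporter cells. Agonist chenodeoxycholic acid, 50 uM final, added with compounds; 16 h incubation at 37 °C; beta-lactamase FRET fluorescence measured.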

Measured: outcome

CO/N=C(/C(=O)N[C@@H]1C(=O)N2C(C(=O)[O-])=C(C[n+]3ccn4ncccc43)CS[C@H]12)c1nsc(N)n1
inactive: [1] | [2] | [3] | [4] | [5] | [6]

Cn1c(=O)c2[nH]c(Br)nc2n(C)c1=O
inactive: [1] | [2] | [3] | [4] | [7] | [8]

Cc1ccc2c(c1)C(=O)c1ccccc1C2=O
not listed: [9] | [10]
inactive: all other assays above

CCOC(=O)CC1(C)OCC(C)O1 (centres undefined)
inactive: [1] | [2] | [3] | [4] | [5] | [6]

CC(O)COC(C)(C)C (centres undefined)
not listed: [8] | [9] | [10]
inactive: all other assays above

O/N=C/C=N/O
inactive: [1] | [2] | [3] | [4] | [7] | [8]

CC(C)C1OCCN1CCOC(=O)NCCCCCCNC(=O)OCCN1CCOC1C(C)C (centres undefined)
inactive: [1] | [2] | [3] | [4] | [5] | [6]

Cc1ccnc(N)c1
inactive: [1] | [2] | [3] | [4] | [9] | [6]

C=CCCCC
inactive: [1] | [2] | [3] | [4] | [5] | [6]

CCC[C@@H]1C[C@@H](C(=O)N[C@@H]([C@H]2O[C@H](SC)[C@H](O)[C@@H](O)[C@H]2O)[C@@H](C)O)N(C)C1
inactive: [1] | [2] | [3] | [4] | [5] | [6]

O=C(CN1CCNCC1)NC1CCCCC1
inactive: [1] | [2] | [3] | [4] | [5]

O=C1CCC(=O)N1Cl
not listed: [9] | [10]
inactive: all other assays above

CC(C)NC(=O)c1ccc(C=O)cc1
not listed: [9] | [10]
inactive: all other assays above

CC(=O)Nc1ccc(OC(=O)c2ccccc2OC(C)=O)cc1
inactive: [1] | [2] | [3] | [4] | [5] | [7]

C=CCSSCCC
inactive: [1] | [2] | [3] | [4] | [5] | [7]

CC(C)NCC(O)c1ccc2ccccc2c1 (centres undefined)
not listed: [8] | [9] | [10]
inactive: all other assays above

CC(N)CCCC(C)(C)O (centres undefined)
not listed: [9] | [10]
inactive: all other assays above

C[Si]1(C)O[Si](C)(C)O[Si](C)(C)O[Si](C)(C)O[Si](C)(C)O1
not listed: [8] | [9] | [10]
inactive: all other assays above

O=C1CCCCO1
not listed: [8] | [9] | [10]
inactive: all other assays above

COCCc1ccccn1
inactive: [1] | [2] | [3] | [5] | [6]

CC/C=C\CCOC(=O)c1ccccc1O
not listed: [5] | [9] | [10]
inactive: all other assays above

CC(O)CC(C)O (centres undefined)
not listed: [4] | [10]
inactive: all other assays above

OC[C@@H](O)C(O)[C@@H](O)CO (some centres undefined)
inactive: [1] | [2] | [3] | [4] | [7] | [6]

CC1=C(C(=O)O)N2C(=O)[C@@H](NC(=O)[C@H](N)C3=CCC=CC3)[C@H]2SC1
inactive: [1] | [2] | [3] | [5] | [7] | [6]

CN(C)CCOC(=O)C(c1ccccc1)C1(O)CCCC1 (centres undefined)
inactive: [1] | [2] | [3] | [5] | [7] | [8]

N#CCC(=O)NN
inactive: [1] | [2] | [3] | [4] | [7] | [6]

CC(C)COC(=O)c1ccccc1
inactive: [1] | [2] | [3] | [4] | [7] | [6]

O=C(CCCCC(=O)Nc1c(I)cc(I)c(C(=O)O)c1I)Nc1c(I)cc(I)c(C(=O)O)c1I
inactive: [1] | [2] | [3] | [4] | [7] | [6]

CCCC(=O)OC/C=C(\C)CCC=C(C)C
not listed: [3] | [5] | [6]
inactive: all other assays above

Cc1ccc(C)c([N+](=O)[O-])c1
inactive: [1] | [2] | [3] | [5] | [7] | [6]

CCCCC1CCC(O)CC1 (centres undefined)
not listed: [4] | [5] | [10]
inactive: all other assays above

C[C@@H](O)C(=O)O
not listed: [3] | [8]
inactive: all other assays above
